PMC5540273 (PLoS ONE, 2017)

How the values were obtained:
Settings in all cases: concentration: 1 μM, replicates: in singlicate; n = 1
[1] = system: T1, IKK-alpha
T1 construct: gene CHUK

[2] = system: T2, IKK-beta
T2 construct: gene IKBKB

[3] = system: T3, IKK-epsilon
T3 construct: gene IKBKE

[4] = system: INSRR
[5] = system: INSR
[6] = system: IRAK1
[7] = system: IRAK3
[8] = system: IRAK4
[9] = system: ITK
[10] = system: JAK1(JH1domain-catalytic)
[11] = system: JAK1(JH2domain-pseudokinase)
[12] = system: JAK2(JH1domain-catalytic)
[13] = system: JAK3(JH1domain-catalytic)
[14] = system: T4, JNK1
T4 construct: gene MAPK8

[15] = system: T5, JNK2
T5 construct: gene MAPK9

[16] = system: T6, JNK3
T6 construct: gene MAPK10

[17] = system: KIT-autoinhibited
[18] = system: KIT
[19] = system: LATS1
[20] = system: LATS2
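Note: KINOMEscan kinase panel screen.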

| Structure (SMILES) | %Inh [1] [%] | %Inh [2] [%] | %Inh [3] [%] | %Inh [4] [%] | %Inh [5] [%] | %Inh [6] [%] | %Inh [7] [%] | %Inh [8] [%] | %Inh [9] [%] | %Inh [10] [%] | %Inh [11] [%] | %Inh [12] [%] | %Inh [13] [%] | %Inh [14] [%] | %Inh [15] [%] | %Inh [16] [%] | %Inh [17] [%] | %Inh [18] [%] | %Inh [19] [%] | %Inh [20] [%] |
| --- | --- | --- | --- | --- | --- | --- | --- | --- | --- | --- | --- | --- | --- | --- | --- | --- | --- | --- | --- | --- |
| NCCCC(NC(=O)c1cc(Br)c(-c2ccnc3[nH]ccc23)s1)c1ccccc1.O=C(O)C(F)(F)F.O=C(O)C(F)(F)F (centres unmarked) [GSK1287544] | 48 | 58 | 0 | 1 | 0 | 94.8 | 0 | 7 | 12 | 72 | 0 | 91.3 | 87 | 36 | 22 | 19 | 0 | 22 | 66 | 89 |
| Fc1ccc(-c2ncn(C3CCNCC3)c2-c2ccnc(Oc3ccc(-c4ccccc4)cc3)n2)cc1 [SB-245391] | 32 | 32 | 0 | 37 | 22 | 11 | 0 | 0 | 0 | 10 | 0 | 50 | 41 | 36 | 66 | 46 | 0 | 17 | 0 | 21 |
| C[C@@H](Oc1cc(-n2cnc3cc(-c4ccnc(NCCS(C)(=O)=O)c4)ccc32)sc1C(N)=O)c1ccccc1Cl [GSK907232] | 2 | 15 | 0 | 2 | 0 | 36 | 0 | 13 | 21 | 0 | 0 | 50 | 66 | 0 | 10 | 1 | 0 | 80 | 0 | 0 |
| COc1cccc(NC(=O)NC2CCN(c3ccnc(Nc4cc(OC)c(OC)c(OC)c4)n3)C2)c1 (centres unmarked) [GSK1379763] | 0 | 6 | 12 | 0 | 0 | 73 | 86 | 27 | 25 | 0 | 29 | 88 | 0 | 28 | 27 | 39 | 17 | 98.5 | 0 | 13 |
| Cl.NC(=O)c1cccc(Nc2nccc(Nc3ccc(Oc4c(Cl)cccc4Cl)c(Cl)c3)n2)c1 [GW659009] | 0 | 0 | 0 | 0 | 0 | 0 | 90 | 0 | 98.7 | 9 | 0 | 72 | 0 | 26 | 5 | 1 | 0 | 17 | 0 | 0 |
| O=C(Nc1n[nH]c2nc(-c3ccc(O)cc3)ccc12)C1CC1 [SB-710363] | 0 | 0 | 7 | 0 | 0 | 0 | 0 | 0 | 0 | 6 | 33 | 53 | 62 | 25 | 13 | 2 | 0 | 12 | 17 | 10 |
| Cn1cc(-c2ccc3c(c2)CCN3C(=O)Cc2cccc(Cl)c2)c2c(N)ncnc21 [GSK2606590] | 22 | 57 | 78 | 16 | 9 | 0 | 22 | 0 | 19 | 18 | 0 | 16 | 0 | 15 | 42 | 6 | 26 | 100 | 0 | 0 |
| COc1cccc(C2=C(Nc3ccc(Cl)c(C(=O)O)c3)C(=O)NC2=O)c1 [SB-390769] | 100 | 100 | 91.1 | 8 | 100 | 48 | 0 | 31 | 14 | 100 | 0 | 100 | 81 | 52 | 64 | 45 | 0 | 6 | 18 | 100 |
| O=C(NC1CCN(c2ccnc(Nc3ccc(F)cc3)n2)C1)c1cc2ccccc2s1 (centres unmarked) [GSK1379716] | 21 | 0 | 15 | 0 | 70 | 32 | 11 | 17 | 21 | 29 | 0 | 0 | 0 | 24 | 29 | 13 | 0 | 21 | 7 | 0 |
| COc1cc(Nc2nccc(N3CCC(NC(=O)c4cc5ccccc5s4)C3)n2)cc(OC)c1OC (centres unmarked) [GSK1379760] | 0 | 0 | 6 | 4 | 5 | 18 | 85 | 4 | 5 | 8 | 0 | 76 | 0 | 17 | 16 | 23 | 0 | 36 | 57 | 5 |
